Compound activity as filed in PubChem BioAssay.
In the library only some 3.4% were active in any assay of this set; here they are far more common.
PLK1 PBD inh: PLK1 (human) polo-box domain binding inhibition. P53350. Plk1 PBD binding of FITC phosphopeptide, fluorescence polarization. Potency, µM, for the others: max response, negative = inhibition, most hits filed as inhibitors. 2.8% of 360,000 active; also: series mostly up to about 57 µM; % is scaled to controls: 0 for no effect and ±100 for the full control effect; nearly all actives have a fitted effect of over 65% in size
GCN5L2 inh: inhibitors of human GCN5L2 histone acetyltransferase. Potency, µM (doses to about 58.9 µM), for the others: at the highest dose activity change, negative = inhibition, most hits filed as inhibitors. GCN5L2 HAT assay, ThioGlo1 CoA-SH fluorescence. 0.21% of 390,000 active. Q92830; also: % is scaled to controls: 0 for no effect and ±100 for the full control effect
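qHTS, 1536-well. 20nM enzyme, pH 7.5 HEPES/EDTA/Tween-20 buffer; 15 min compound preinc., RT. Start: 75uM H3(1-25), 70uM AcCoA, 50uM ThioGlo1. Read Ex340/Em540 at t=0 (autofluorescence flag) and t=20 min.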
VDR inh: vitamin D3 receptor (human) inhibition. VDR-SRC2-3 peptide fluorescence polarization, 2 h. Potency, µM, for inactives: max response, negative = inhibition, actives largely listed as inhibitors. 0.93% of 400,000 active. AID 504847; also: % is scaled to controls: 0 for no effect and ±100 for the full control effect
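Two reagent solutions held at 4 deg C in the dark were dispensed, compounds pinned at 23 nl, and the mixture incubated 2 h at room temperature. Read-out: fluorescence polarization of VDR–SRC2-3 peptide binding.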
PKM2 act: activators of human pyruvate kinase M2. P14618. purified PKM2, Kinase-Glo ATP luminescence, activation; response scale: 0% is enzyme alone, no compound. Potency, µM (series often up to 57.5 µM), inactives show at the highest dose activation, most hits filed as activators. 0.34% of 260,000 active; also: % is scaled to controls: 0 for no effect and ±100 for the full control effect; nearly all actives have a fitted effect of over 55% in size
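ATP formation by purified human PK-M2, quantified via coupled luciferase luminescence after 1 h at room temperature with 0.1 mM ADP and 0.5 mM PEP final.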
GLS inh: blocks human kidney-isoform glutaminase activity; AID 624170; 0.21% of 410,000 active; Potency, µM (highest dose often 45.5 µM), without a hit: top-dose activity change, negative = inhibition, hits mostly inhibitors; GLS enzymatic activity, qHTS titration; also: % is scaled to controls: 0 for no effect and ±100 for the full control effect
Target sequence (O94925 whole entry, looked up, canonical isoform): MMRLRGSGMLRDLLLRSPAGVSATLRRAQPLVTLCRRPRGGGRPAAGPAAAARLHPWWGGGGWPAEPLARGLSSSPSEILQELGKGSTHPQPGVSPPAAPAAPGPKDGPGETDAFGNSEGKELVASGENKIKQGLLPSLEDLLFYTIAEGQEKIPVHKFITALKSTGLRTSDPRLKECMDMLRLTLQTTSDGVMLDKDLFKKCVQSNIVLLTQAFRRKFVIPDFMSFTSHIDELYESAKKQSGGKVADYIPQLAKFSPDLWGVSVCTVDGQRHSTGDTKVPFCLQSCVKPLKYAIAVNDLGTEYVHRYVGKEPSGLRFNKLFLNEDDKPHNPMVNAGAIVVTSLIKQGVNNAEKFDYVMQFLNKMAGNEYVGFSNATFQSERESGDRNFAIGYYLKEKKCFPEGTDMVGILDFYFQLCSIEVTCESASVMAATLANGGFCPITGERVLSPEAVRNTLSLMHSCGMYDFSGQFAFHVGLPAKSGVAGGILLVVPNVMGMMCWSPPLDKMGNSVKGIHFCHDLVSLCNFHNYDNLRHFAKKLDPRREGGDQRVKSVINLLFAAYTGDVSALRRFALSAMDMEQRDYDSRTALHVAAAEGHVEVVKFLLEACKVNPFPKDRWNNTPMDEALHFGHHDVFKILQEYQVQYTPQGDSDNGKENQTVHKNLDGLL
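hKGA in 45 mM KH2PO4 pH 8.2, 0.02% Tween-20 with pin-transferred compounds; 1 mM L-glutamine (stock) plus glutamate oxidase/HRP/Amplex Red coupling added. Fluorescence read initially and after 30 min at RT.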
Mito fusion act: inhibitors of mitochondrial division or activators of mitochondrial fusion; S. cerevisiae fusion-defective mutant growth rescue, CellTiterGlo 48 h; AID 485298; 0.23% of 320,000 active; Potency, µM (top dose mostly 46.1 µM), for inactives: top-dose growth rescue (activation), usual class: activators; also: % of control where 0% means no effect; nearly all actives have a fitted effect of over 45% in size
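Yeast fusion mutant, YPEG (non-fermentable carbon), compound, 48 h at 37C non-permissive; CellTiterGlo added, 10 min RT, luminescence read. Rescued growth = division inhibition.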
The depositor's hits bear a star; ? = inconclusive; · = no result shown; [ ] = another dose, or the depositor's remark. Calls follow the shape of the dose curve; as a rule, active = well fitted curve in the direction sought with a large enough effect; inconclusive = small, poorly fitted or top-dose-only effect, or another doubt; inactive = no such curve, though single readings can be large; an effect the other way counts as inactive or inconclusive. Potency is read from the fitted curve at half-maximal effect.

SMILES	PLK1 PBD inh	GCN5L2 inh	VDR inh	PKM2 act	GLS inh	Mito fusion act
CCOC(=O)/C(C#N)=C1\CCCN1CC(N)=S	21µM*	3%	?	2%	-13%	-19%
CC(=O)c1c(C)[nH]c(C(=O)Nc2ccc(S(=O)(=O)N(C)C)cc2)c1C	-1%	2%	-5%	7.1µM*	-1%	-3%
CCC1=C2CC[C@H]3C(=O)N(C)C(=O)[C@H]3[C@H]2[C@@]2(C)C(=NCc3ccccc3)OC(=O)N2C1=O	·	·	·	-2%	·	·
CCC(CC)C(=O)Nc1cc(-c2cccc(C)c2)nn1-c1ccccc1	·	-9%	10%	·	-8%	·
CCCCC1=CC2=C(OC(C)=O)C(=O)C(C)(OC(=O)CCC(=O)OC)C(=O)C2=CO1 (stereo not drawn)	·	·	5%	·	·	·
COc1ccc(CNC(=O)C2CCCN(S(=O)(=O)N3CC(C)CC(C)C3)C2)c(OC)c1 (stereo not drawn)	-10%	-3%	0%	·	8%	11µM*
COC(=O)C1=C(C)NC(=O)NC1c1ccc(N2CCC(c3ccccc3)=N2)cc1 (stereo not drawn)	27µM*	-20%	?	0%	34%	1%
CCC(=O)N1CCc2cc(S(=O)(=O)NCCC(=O)Nc3cc(C)cc(C)c3)ccc21	27µM*	-2%	-8%	-17%	6%	6%
O=c1cnc2cncnc2n1Cc1ccccc1Cl	·	-4%	40µM*	·	·	·
CC(O)(c1ccc(F)c(F)c1)c1nc(-c2ccc(S(C)(=O)=O)cc2)cs1 (stereo not drawn)	1%	·	·	·	1%	·
CC1CCC(C(C)C)C2=C1C(C#N)(C#N)C(C#N)(C#N)C(c1ccccc1)N2 (stereo not drawn)	?	-5%	89µM*	27%	-15%	-2%
CCOc1ccccc1-c1ccc(C(=O)O)s1	·	-5%[88.6 µM]	?	·	·	·
COc1ccc(OCCNS(=O)(=O)c2ccc3oc4ccccc4c3c2)cc1	-16%	2%	-13%	15%	-14%	6%
Cc1ccc2[nH]c(=O)c(CN(CCCO)Cc3nnnn3Cc3ccco3)cc2c1	·	·	-6%	·	·	·
Cc1cc(NC(=O)CSc2cn(CCNC(=O)c3ccccc3)c3ccccc23)no1	?	-1%	-10%	5%	8.9µM*	0%
Cc1ccc(S(=O)(=O)N2CCOCC2)cc1C(=O)Nc1nc(-c2ccccn2)cs1	17µM*	-5%	?	·	-4%	·
CC(=O)N1CCN(CC(=O)Nc2sccc2C#N)CC1	24µM*	-2%	-5%	0%	14%	2%
CCc1nc2c(OCC(=O)C(C)(C)C)cccn2c1N(C=O)Cc1ccccc1	-7%	·	·	·	2%	·
Cc1ccc(CSc2nc3ccccc3c(=O)n2Cc2ccco2)cc1	27µM*	-8%	-10%	-2%	4%	13%
COc1ccc(CCNC(=O)CC2SC(N)=NC2=O)cc1OC (stereo not drawn)	21µM*	3%	?	-1%	2%	-6%
COc1ccc(Cl)cc1NS(=O)(=O)c1cccc(C(=O)NC2CC2)c1	1%	-3%	-9%	·	12%	·
Cc1ccc(S(=O)(=O)Nc2ccc(Br)cc2C(NCC(=O)O)c2ccccc2)cc1 (stereo not drawn)	-18%	33%	-18%	7%	9%	-4%
CCc1ccc(/C=C2\CN(CC)Cc3c2nc2ccccc2c3C(=O)O)cc1	-11%	2µM*	-11%	13µM*	28%	2%
COc1ccc2nc(-c3ccco3)c(-c3ccco3)nc2c1	?	-18%	?	17%	6%	3%
O=[N+]([O-])c1cccc(-c2ccc(C(=S)N3CCN(c4ccccc4)CC3)o2)c1	12µM*	-15%	?	-1%	-7%	12%
CC1=C(/C=C/C(C)=C/C=C/C(C)=C/C(=O)Nc2ccc(O)cc2)C(C)(C)CCC1	-9%	-29%	-7%	11%	0%	?
CC(Cc1n[nH]c(=S)n1N)c1ccccc1 (stereo not drawn)	27µM*	15%	-6%	·	30%	-2%
